In the library only some 2.3% were active in any assay of this set; here they are far more common.
CHO-K1 Ca ag – nonselective activator or artifact in parental CHO-K1 cells; AID 602248; 360,000 compounds, 0.48% hits; Fluo-8 calcium fluorescence; scaled to maximal ATP response, vehicle zero; activation, % at 3 µM; in the data active means activation above about 15%;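 further: untransfected CHO-K1 host cells lacking M1 receptor as counterscreen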
CHRM1 antagonist – human CHRM1 antagonism. CHO-K1 hM1, Fluo-8 calcium fluorescence, ACh EC80 antagonist. inhibition, % at 3 µM. 360,000 compounds, 1.3% hits;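 active means percent inhibition above its own plate's cutoff, namely the mean of that plate's compound wells plus 3 SD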;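 further: peak over basal fluorescence ratio during 140 s after agonist addition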
Target sequence (P11229 whole entry, looked up): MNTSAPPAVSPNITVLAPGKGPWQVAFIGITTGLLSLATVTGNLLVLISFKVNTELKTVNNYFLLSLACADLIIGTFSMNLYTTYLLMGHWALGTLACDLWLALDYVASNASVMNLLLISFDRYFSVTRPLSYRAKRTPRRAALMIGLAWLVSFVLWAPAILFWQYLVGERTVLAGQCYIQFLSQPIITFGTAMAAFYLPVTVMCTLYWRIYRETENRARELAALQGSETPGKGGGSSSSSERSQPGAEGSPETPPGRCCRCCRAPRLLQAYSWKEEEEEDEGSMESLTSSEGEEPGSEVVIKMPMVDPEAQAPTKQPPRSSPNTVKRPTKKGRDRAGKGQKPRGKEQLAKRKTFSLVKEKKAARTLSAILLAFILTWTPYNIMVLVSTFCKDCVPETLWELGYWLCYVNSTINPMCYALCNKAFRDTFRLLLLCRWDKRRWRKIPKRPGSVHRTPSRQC
CHO-K1 Ca PAM – M1 PAM counterscreen hit in parental CHO-K1 cells; ATP EC20, Fluo-8 calcium fluorescence; 0% at ATP EC20, 100% at ATP max; activation, % at 3 µM; 360,000 compounds, 0.02% hits;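 active means activation above the run cutoff, the mean activation of all test compounds plus 3 SD, cut at about 40% in these data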;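 further: peak over basal fluorescence ratio in a 140 s read after ATP addition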
CHRM1 agonist – human M1 muscarinic receptor agonism; P11229; CHO-K1 hM1, Fluo-8 calcium fluorescence, agonist mode; 0% DMSO, 100% acetylcholine EC100; activation, % at 3 µM; 360,000 compounds, 0.33% hits;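 active means activation above the run's mean compound activation plus 3 SD, cut at about 16% in these data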;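 further: peak over basal fluorescence ratio within a 140 s kinetic read after compound addition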
CHO-K1 Ca antag – M1 antagonist counterscreen hit in parental CHO-K1 cells; ATP-induced calcium, Fluo-8 fluorescence; inhibition, % at 3 µM; 360,000 compounds, 0.6% hits; AID 602250;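 active means inhibition above a per-plate cutoff, the plate's mean sample inhibition plus 3 SD, cut at about 24% in these data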
M1 PAM – potentiates human M1 receptor response to acetylcholine. P11229. CHO-K1 hM1, Fluo-8 calcium fluorescence, ACh EC20; 0% = ACh EC20, 100% = maximal ACh. activation, % at 3 µM. 360,000 compounds, 0.088% hits; in the data active means activation above about 19%, passing the limit was not always enough
Of the large screens only hits and unclear results are named; the others gave an inactive call.

CC(=O)Nc1ccc(S(=O)(=O)Nc2ccccc2N2CCOCC2)cc1Cl	none
O=C(Nc1ccccc1)c1ccccc1OCC(O)CN1C(=O)c2ccccc2S1(=O)=O (stereo not given)	CHRM1 antagonist 50
CCOC(=O)C1CCCN(C(=S)Nc2ccc(F)cc2)C1 (stereo not given)	CHRM1 antagonist 69, CHRM1 agonist 79
Cn1cccc1C(=O)NCC(c1ccc(F)cc1)N1CCOCC1 (stereo not given)	M1 PAM 26.5
C=CCOc1cccc(C(=O)N2CCCC(Nc3ccc4c(c3)OCCO4)C2)c1 (stereo not given)	CHO-K1 Ca antag 57
CCCCOC(=O)n1c(=O)oc2ccccc21	none
CCC(O)c1cc2c(cc1NC(=O)c1ccc(C)cc1)OCCO2 (stereo not given)	CHRM1 antagonist 26
CC(=O)/C(C(=N)N1CCN(C(c2ccccc2)c2ccccc2)CC1)=C(\C)O	CHRM1 antagonist 99
CCN(CC)Cc1cc(Nc2c3ccccc3nc3c4ccccc4n(C)c23)cc(CN(CC)CC)c1O	none
CN(CC(=O)NCCCc1ccccc1)S(=O)(=O)c1ccc(Br)cc1	none
CCOc1ccc(CNC(=S)NCc2ccc(OCC)cc2)cc1	none
CCn1c(C)cs/c1=N\C(=S)Nc1ccccc1C	CHO-K1 Ca antag 23.9
CCCN1C2CCCC1CC(NC(=O)c1ccccc1Br)C2 (stereo not given)	CHRM1 antagonist 47
CC(C)OCCCn1c(SCC(=O)N2CCCC2=O)nc2ccccc2c1=O	CHO-K1 Ca ag 15
CCOC(=O)COc1ccc(S(=O)(=O)NCc2ccncc2)cc1	CHRM1 antagonist 19
CCOc1ccc(C(C)NC(=S)NCc2ccc(F)cc2)cc1 (stereo not given)	CHO-K1 Ca ag 22.6
CN(C)CC/C=C1\c2ccccc2Sc2ccc(Cl)cc21	CHRM1 antagonist 100
CCc1nc2c(OCC3COc4ccccc4O3)cccn2c1N(C)C(=O)c1ccccc1F (stereo not given)	none
O=C(COc1ccc(Br)cc1CNCCc1ccccc1)NCc1ccccc1	CHRM1 antagonist 36
COc1ccc([N+](=O)[O-])cc1NC(=O)c1cc(C)c(C)o1	CHO-K1 Ca antag 25
Cn1c(=O)[nH]c(=O)c2c1nc(SCC(=O)O)n2CCOc1ccccc1	CHRM1 antagonist 55
Cc1ccnc(N/C=C(\C#N)c2nc(-c3cccc(Br)c3)cs2)c1	CHO-K1 Ca ag 85, CHRM1 antagonist 43, CHRM1 agonist 161, CHO-K1 Ca antag 39
O=C1CC(c2ccc(F)cc2)Cc2nc(N3CCN(c4ccccc4)CC3)ncc21 (stereo not given)	CHO-K1 Ca antag 40
CCc1nc(N)nc(N)c1-c1ccc(N(C)Cc2ccccc2)c([N+](=O)[O-])c1	CHRM1 antagonist 95
CC(Nc1ncnc2ccccc12)c1ccccc1 (stereo not given)	CHRM1 antagonist 27, CHO-K1 Ca antag 24
NC(=O)c1cc2cc(Cc3ccccc3Cl)ccc2oc1=O	none
CCN1/C(=C/C(=O)c2ccco2)Sc2ccccc21	none
CCc1ccccc1-n1nnnc1SCC(=O)Nc1cc(C)on1	none
COc1cccc(N2CCN(C(=S)Nc3ccccc3OC)CC2)c1	none
CC(C)CN1C(=O)C(=O)N(CC(=O)N2c3ccccc3NC(=O)CC2C)C1=O (stereo not given)	none
COc1cc(/C=C2\SC(=Nc3ccccc3)NC2=O)cc(Cl)c1O	CHO-K1 Ca ag 38, CHRM1 antagonist 50, CHRM1 agonist 79, CHO-K1 Ca antag 32
COc1ccc(/C=N/N=C2/NC(=O)C(CC(=O)O)S2)cc1OS(=O)(=O)c1ccccc1 (stereo not given)	none
NC(=S)N/N=C1/CCSc2ccc3ccccc3c21	none
CN1/C(=C/C=C(C#N)C#N)C(C)(C)c2ccccc21	none
CC1CC(C)CN(C(=O)COC(=O)c2ccc(N3CCCC3=O)cc2)C1 (stereo not given)	none
COc1ccc(C(=O)C(=O)c2ccc(OCCO)cc2)cc1	M1 PAM 30
CCOc1cc(/C=N/NC(=O)C(=O)NCCCOC(C)C)cc(Br)c1O	none
COc1ccccc1NS(=O)(=O)c1cc(NC(=O)c2ccc(Cl)nc2)ccc1Cl	CHO-K1 Ca ag 16, CHRM1 antagonist 28
Cc1ccc(C(C)NC(=S)NCc2ccc(F)cc2)cc1C (stereo not given)	none
FC(F)(F)c1nnc2c(Sc3ccc(Cl)cc3)nc3ccccc3n12	CHO-K1 Ca antag 39
Nc1ccc(N2CCN(c3cccc(Cl)c3)CC2)cc1	none
COc1ccc(-n2ncc3c2CC(C)(C)CC3NC(=O)c2cn[nH]c2)cc1 (stereo not given)	none
O=C(CC(C(=O)NCc1ccccc1)c1nc2ccccc2c(=O)[nH]1)NCc1ccccc1 (stereo not given)	none
COc1ccc(NC(=O)c2ccc3ccccc3c2OC)cc1	CHO-K1 Ca ag 22.0
Cc1nn(Cc2ccc(C(=O)Nc3ccccc3C(F)(F)F)o2)c(C)c1Br	none
O=C(COC(=O)/C=C/c1cccc(F)c1)Nc1ccc(Cl)cn1	none
CCc1nc2c(OCc3cccc(Cl)c3)cccn2c1N(C)C(=O)Nc1ccccc1OC	none
COc1cc(Cl)ccc1OCc1cc(C(=O)N2CCN(C)C(=O)[C@@H]2C)no1	none
Cc1cc(C(=O)NC2CCCc3c2cnn3-c2ccc(C)c(C)c2)n(C)n1 (stereo not given)	CHRM1 antagonist 44, CHO-K1 Ca antag 25
COCCNC(=O)C(c1ccc(C)o1)N(C(=O)C(=O)NC1CCCCC1)c1ccc(F)cc1 (stereo not given)	none
COc1ccc(CN(C)C(=S)Nc2ccc(Cl)cc2)cc1	none
O=C(CC(O)c1ccccc1)Nc1ccccn1 (stereo not given)	none
Cc1cc(C)cc(OCC(=O)O/N=C(\N)c2cccnc2)c1	none
CC(NCC(O)COc1ccc(Br)cc1)c1ccccc1 (stereo not given)	CHRM1 antagonist 75
COc1ccc(CCNC(=O)c2cc3ccc(Cl)cc3nc2N)cc1	CHO-K1 Ca antag 33.3 (no result: CHRM1 antagonist, CHRM1 agonist, M1 PAM)
OCCN1CCN(CC/C=C2/c3ccccc3Sc3ccc(Cl)cc32)CC1	none
CN(C(=O)COC(=O)c1n[nH]c2ccccc12)C1CCS(=O)(=O)C1 (stereo not given)	none
CC[C@@H](C)[C@@H]1CN([C@@H](CN2CCC[C@H]2CN2C(N)=NC[C@H]2C(C)C)C(C)C)C(=N)N1CCc1ccc(Cl)c(Cl)c1	none
CN(C)CC/C=C1\c2cc(F)ccc2CSc2ccccc21	CHRM1 antagonist 99
COc1ccc(C(=O)CCC(C)(C)[N+](=O)[O-])cc1	none

Source: PubChem BioAssay (The Scripps Research Institute Molecular Screening Center)
